Our source for the growth values is PubChem BioAssay (NCI).

What all share (experiment): NCI-60 one-dose screen, 48 h (100 = growth as untreated, 0 = no growth, -100 = all killed)
The subject of one experiment is SK-MEL-2 melanoma. The settings on record: 10 µM unless noted.
The next experiment relates to EKVX NSCLC. The conditions noted are these: 10 µM unless noted.
The next experiment relates to SN12C renal. The settings on record: 10 µM unless noted.
The next experiment deals with UO-31 renal. The settings on record: 10 µM unless noted.
The subject of another experiment is TK-10 renal. The settings on record: 10 µM unless noted.
Another experiment relates to ACHN renal. The conditions noted are these: 10 µM unless noted.
A further experiment relates to CAKI-1 renal. The conditions noted are these: 10 µM unless noted.
The next experiment concerns MOLT-4 leukemia. The conditions noted are these: 10 µM unless noted.
Another experiment deals with SR leukemia. The conditions noted are these: 10 µM unless noted.
For a further experiment, the system named is RPMI-8226 leukemia. The settings on record: 10 µM.
Another experiment deals with OVCAR-8 ovarian. The conditions noted are these: 10 µM unless noted.
For the next experiment, the system named is OVCAR-5 ovarian. The settings on record: 10 µM unless noted.
The subject of the next experiment is OVCAR-4 ovarian. The conditions noted are these: 10 µM unless noted.
Another experiment concerns IGROV1 ovarian. The settings on record: 10 µM unless noted.
In a further experiment the test system is OVCAR-3 ovarian. The settings on record: 10 µM unless noted.
The next experiment has as its system HS 578T breast. The settings on record: 10 µM unless noted.
In another experiment the test system is NCI/ADR-RES ovarian. The settings on record: 10 µM unless noted.
Another experiment has as its system CCRF-CEM leukemia. The conditions noted are these: 10 µM unless noted.
Another experiment has as its system SK-OV-3 ovarian. The settings on record: 10 µM.
In a further experiment the test system is A498 renal. The settings on record: 10 µM unless noted.

This is part of a sample that, as a whole, favours compounds with a hit. Of some 83,000 tested, about 20% had one in any assay.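 For each line, cells grew in 96-well plates with the test compound present at a single concentration for 48 hours.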 Unmarked numbers belong to inactive results. Activity calls are given as the source filed them. The calls were made as follows: active = growth percent below 10; inactive = the rest.

Consider `COc1ccc(/C=N/OCC(O)CNCc2ccccc2)cc1OC1CCCC1` (stereo not drawn), for which the growth in the experiment on SK-MEL-2 melanoma is 115%; with EKVX NSCLC, 93.1%; in the experiment on SN12C renal it was 99.9%; with UO-31 renal, 69.2%; with TK-10 renal, 103%; in the experiment with ACHN renal, 99.6%. Besides, the growth was 84% in the experiment on CAKI-1 renal; 101% in the experiment on MOLT-4 leukemia; 87% with SR leukemia; 98.3% with RPMI-8226 leukemia; 104% with OVCAR-8 ovarian; 101% in the experiment with OVCAR-5 ovarian. For the same molecule, the growth in the experiment on OVCAR-4 ovarian was 91.2%; in the experiment on IGROV1 ovarian, 95.7%; in the experiment on OVCAR-3 ovarian it was 104%; in the experiment with HS 578T breast, 111%; in the experiment on NCI/ADR-RES ovarian, 104%.

With `N#CCCN1CCN(CCC#N)C1=S`, the growth in the experiment with SK-MEL-2 melanoma was 93.4%; in the experiment on EKVX NSCLC it was 102%; in the experiment on SN12C renal, 95.2%; in the experiment with TK-10 renal, 98.1%; in the experiment with ACHN renal, 102%; in the experiment with CAKI-1 renal, 86.4%. The growth in the experiment on CCRF-CEM leukemia was 111%; in the experiment with MOLT-4 leukemia, 103%; in the experiment with RPMI-8226 leukemia, 111%; with OVCAR-8 ovarian, 98.1%; in the experiment on OVCAR-5 ovarian it was 101%; in the experiment on OVCAR-4 ovarian it was 108%. The growth with SK-OV-3 ovarian was 108%; in the experiment with OVCAR-3 ovarian, 110%; with HS 578T breast, 104%; in the experiment on NCI/ADR-RES ovarian it was 102%.

As to `CN1CCN(CCCn2c3c(sc4ncccc43)c(=O)n3nnc(-c4ccccc4)c23)CC1`, the growth was 99.3% in the experiment with SK-MEL-2 melanoma; 97.2% in the experiment on EKVX NSCLC; 75.2% with SN12C renal; -90.8% (active) in the experiment with UO-31 renal; -73.3% (active) in the experiment on TK-10 renal; 97.7% with CAKI-1 renal. The growth is 150% in the experiment on A498 renal; -20.6% (active) in the experiment on CCRF-CEM leukemia; -35% (active) with MOLT-4 leukemia; -25.2% (active) in the experiment on SR leukemia; 72.5% in the experiment with RPMI-8226 leukemia; -48.2% (active) with OVCAR-8 ovarian. The growth is 119% with OVCAR-5 ovarian, -61.4% (active) in the experiment on OVCAR-4 ovarian, -83.1% (active) in the experiment with OVCAR-3 ovarian and -28.4% (active) with NCI/ADR-RES ovarian.

Regarding `O=c1oc2ccccc2cc1-c1csc(N/N=C/c2cc3ccccc3nc2Cl)n1`, the growth in the experiment on SK-MEL-2 melanoma was 106%; with EKVX NSCLC, 96.1%; with SN12C renal, 90.6%; in the experiment with UO-31 renal, 91%; with TK-10 renal, 116%; in the experiment with CAKI-1 renal, 87.5%. The growth with CCRF-CEM leukemia was 111%; in the experiment on MOLT-4 leukemia, 132%; in the experiment with SR leukemia it was 129%; with RPMI-8226 leukemia, 108%; with OVCAR-8 ovarian, 103%; in the experiment on IGROV1 ovarian, 93.3%. Besides, the growth was 108% in the experiment with OVCAR-3 ovarian and 107% in the experiment with HS 578T breast.

On to `COc1cc(C2=NN(c3ccc(S(N)(=O)=O)cc3)C(c3ccc(Cl)cc3)C2)cc(OC)c1OC` (stereo not drawn), for which the growth in the experiment on SK-MEL-2 melanoma is 66.9%; in the experiment with SN12C renal, 51%; with UO-31 renal it was 23.2%; in the experiment on TK-10 renal, 45.9%; in the experiment on ACHN renal, 46.5%; with CAKI-1 renal, 53.3%. Besides, the growth in the experiment on A498 renal was 35.4%; in the experiment on CCRF-CEM leukemia it was 20.7%; in the experiment with MOLT-4 leukemia it was 16.6%; in the experiment with SR leukemia, 17.5%; in the experiment on RPMI-8226 leukemia, -5.03% (active); with OVCAR-8 ovarian, 40%. Further, the growth in the experiment on OVCAR-5 ovarian is 77.5%; in the experiment with OVCAR-4 ovarian, 42.4%; in the experiment with SK-OV-3 ovarian it was 77.9%; in the experiment with IGROV1 ovarian it was 60.9%; in the experiment with OVCAR-3 ovarian, 47.1%; in the experiment on HS 578T breast, 58.4%. Further, the growth in the experiment on NCI/ADR-RES ovarian was 37.5%.

`COc1ncc(F)c(OC)n1`: the growth in the experiment on SK-MEL-2 melanoma was 109%; in the experiment on SN12C renal it was 100%; in the experiment on UO-31 renal, 86.9%; in the experiment on TK-10 renal it was 108%; in the experiment with ACHN renal, 100%; in the experiment with CAKI-1 renal, 94.5%. The growth is 110% with A498 renal; 100% in the experiment on CCRF-CEM leukemia; 94.7% in the experiment on MOLT-4 leukemia; 94% in the experiment on SR leukemia; 101% in the experiment on RPMI-8226 leukemia; 97.3% in the experiment on OVCAR-8 ovarian. Moreover, the growth in the experiment on OVCAR-5 ovarian is 97.9%; in the experiment on OVCAR-4 ovarian, 90%; in the experiment with SK-OV-3 ovarian, 97.8%; in the experiment on IGROV1 ovarian, 103%; with OVCAR-3 ovarian it was 114%; in the experiment with HS 578T breast it was 118%.

`CC1(C)CC(=O)C2=C(C1)Nc1cc3c(cc1C2c1ccc(F)cc1)OCO3` (stereo not drawn): the growth is 91.3% in the experiment with SK-MEL-2 melanoma; 106% in the experiment on SN12C renal; 74% in the experiment with UO-31 renal; 99.4% with TK-10 renal; 98.6% in the experiment on ACHN renal; 96.4% with CAKI-1 renal. The growth in the experiment with A498 renal is 82%; in the experiment with CCRF-CEM leukemia, 86.4%; in the experiment with MOLT-4 leukemia, 83.1%; with SR leukemia it was 90.4%; in the experiment with RPMI-8226 leukemia, 92.1%; with OVCAR-8 ovarian it was 97%. In addition, the growth in the experiment on OVCAR-5 ovarian is 107%; with OVCAR-4 ovarian, 93.9%; with SK-OV-3 ovarian, 97.6%; in the experiment on IGROV1 ovarian it was 100%; in the experiment with OVCAR-3 ovarian, 103%; with HS 578T breast it was 88.3%. The growth in the experiment on NCI/ADR-RES ovarian is 90.7%.

As to `Cc1ccc(S(=O)(=O)N2C/C(=C\c3cc(F)cc(F)c3)C(=O)/C(=C/c3cc(F)cc(F)c3)C2)cc1`, the growth is -25.9% (active) in the experiment with SK-MEL-2 melanoma; -73.9% (active) in the experiment on SN12C renal; -90.5% (active) in the experiment on UO-31 renal; 8.08% (active) in the experiment on TK-10 renal; -91.4% (active) with ACHN renal; -7.75% (active) with CAKI-1 renal. The growth in the experiment on A498 renal is -25.7% (active); in the experiment on CCRF-CEM leukemia, -9.43% (active); with MOLT-4 leukemia, -5.52% (active); in the experiment with SR leukemia, 3.56% (active); in the experiment on RPMI-8226 leukemia, -15.1% (active); with OVCAR-8 ovarian it was -29% (active). The growth is -30.6% (active) in the experiment with OVCAR-5 ovarian; -31.4% (active) in the experiment on OVCAR-4 ovarian; 14.9% in the experiment with SK-OV-3 ovarian; -58.6% (active) in the experiment with IGROV1 ovarian; -82.9% (active) in the experiment with OVCAR-3 ovarian; 11.3% in the experiment on HS 578T breast. The growth with NCI/ADR-RES ovarian was 7.23% (active).
